The source of these data is PubChem BioAssay (NCATS).

A number with no mark means an inactive call. Records with an inconclusive call do not appear. Active and inactive are the calls of the source. Unless noted, the call rests on the fitted dose curve; in most records, active means well fitted curve in the direction sought with a large enough effect; inconclusive means small, poorly fitted or top-dose-only effect, or another doubt; inactive means no such curve, though single readings can be large; an effect the other way counts as inactive or inconclusive.

The nature of experiment [1]: Cell Viability - LYMP2-001 (AID 921).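 Further: series mostly up to about 92 µM; 0% = DMSO only and full inhibition = tetraoctylammonium bromide control wells; nearly all actives have a fitted effect of over 70% in size.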 In a few lines: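 CellTiter-Glo luminescence (intracellular ATP) after 24 hr compound exposure at 37 C, 2500 lymphoblastoid cells/well in complete medium. AC50 fitted with standard Hill equation; tetraoctylammonium bromide positive control.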
Experiment [2] can be described thus: MultiTox-Fluor Cytotoxicity Assay - LYMP1-001 - Dead Cells (AID 946).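 Further: 0% = DMSO and 100% = tetraoctylammonium bromide.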 In a few lines: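 LYMP1-001 lymphoblastoid cells (2500/well) treated 16 h at 37 C. Dead-cell protease cleavage of bis-AAF-R110 read at Ex/Em 485/520. Normalized to DMSO and 15 uM tetraoctylammonium bromide; AC50 from Hill fits.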
Experiment [3] in a line: MultiTox-Fluor Cytotoxicity Assay - LYMP1-001 - Live Cells (AID 947).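 Further: 0% = DMSO only and full inhibition = tetraoctylammonium bromide control.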
Experiment [4] can be described thus: Cell Viability - LYMP1-002 - Assay at 16 hr (AID 948).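 Further: 0% = DMSO alone and full effect = 92 µM tetraoctylammonium bromide.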 In a few lines:
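LYMP1-002 human lymphoblastoid cells, 2500/well; 5 hr 37 C; cpd 16 hr 37 C; CellTiter-Glo 30 min RT; luminescence (ATP). Concentration-response, Hill-fit AC50. Pos ctrl tetraoctylammonium bromide.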

The nature of experiment [5]: MultiTox-Fluor Cytotoxicity Assay - LYMP1-002 - Live Cells (AID 955). Further: on the % scale 0 is the no-effect control and ±100 the full control effect. In a few lines: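 Human lymphoblastoid LYMP1-002 cells, 2500/well in complete medium, rested 5 hr at 37 C, then exposed to compounds for 16 hr at 37 C. Live-cell protease cleavage of GF-AFC read by fluorescence (Ex/Em 405/510) after 60 min at room temperature; AC50 from Hill fits.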
Experiment [6] in a line: MultiTox-Fluor Cytotoxicity Assay - LYMP1-003 - Live Cells (AID 962).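 Further: 0% = DMSO only and full loss = 92 µM tetraoctylammonium bromide; cytotoxic hits lower the live-cell protease signal.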 In a few lines:
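LYMP1-003 human lymphoblastoid cells (2500/well) in complete medium were preincubated 5 hr at 37 C, then exposed to compounds for 16 hr at 37 C. Live-cell protease cleavage of GF-AFC read by fluorescence (Ex/Em 405/510); AC50 from Hill fits.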

Experiment [7] in a line: Cell Viability - LYMP1-003 - Assay at 24 hr (AID 963).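 Further: plate controls were DMSO only for no effect and tetraoctylammonium bromide positive control for full effect.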 In a few lines:
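Human lymphoblastoid LYMP1-003 cells (2500/well) were rested 5 hr at 37 C, then exposed to compounds in complete medium for 24 hr at 37 C. Cellular ATP was quantified by CellTiter-Glo luminescence, and AC50 values came from Hill fits of concentration-response data.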

Experiment [8] can be described thus: Cell Viability - LYMP1-003 - Assay at 40 hr (AID 964). Further: series mostly up to about 92 µM; on the % scale 0 is the no-effect control and ±100 the full control effect; nearly all actives have a fitted effect of over 60% in size. In a few lines: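 Human lymphoblastoid LYMP1-003 cells, 2500/well in complete medium, rested 5 hr at 37 C, then exposed to compounds for 40 hr at 37 C. Viability read as intracellular ATP by CellTiter-Glo luminescence; AC50 from Hill fits of concentration-response data.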
Experiment [9] is described as follows: Cell Viability - LYMP2-003 (AID 965).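 Further: cells exposed to compounds for 24 h before reading; 0% = DMSO only and full effect = 92 µM tetraoctylammonium bromide; nearly all actives have a fitted effect of over 50% in size.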 In a few lines: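 CellTiter-Glo luminescence (cellular ATP) after 24 h compound exposure at 37 C in complete medium; 2500 cells/well, 5 h settling beforehand. Concentration-response fitted to standard Hill equation for AC50. Tetraoctylammonium bromide served as positive control.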
The nature of experiment [10]: Confirmation and Secondary Assay for Modulators of Hemoglobin Beta Chain Splicing at IVS2 654 locus (AID 910).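 Further: HeLa cells stably carrying EGFP split by mutant beta-globin IVS2-654 intron; per-well total GFP intensity by laser scanning cytometry after 2-day treatment; % of control where 0% means no effect.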 In a few lines: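 Readout: per-well total peak green fluorescence (488 nm ex, 500–520 nm em) from objects 5–250 µm, reflecting correct splicing of an EGFP-654 reporter. Compounds were applied for 2 days at 37 °C to overnight-plated HeLa EGFP-654 cells; controls were DMSO and 500 nM IVS2-654 PNA.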

Experiment [11] can be described thus: Confirmation and Secondary Assay for Modulators of Hemoglobin Beta Chain Splicing at IVS2 705 locus (AID 930).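 Further: HeLa cells stably expressing the EGFP-705 splicing reporter; GFP fluorescence per well restored by corrected splicing of the IVS2-705 intron in EGFP; series mostly up to about 46 µM; % of control where 0% means no effect.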 In a few lines:
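HeLa IVS2-705 EGFP reporter cells, 500/well, compound 2 d at 37C; correct splicing yields fluorescent EGFP. Control: 500 nM antisense PNA. Read-out: total peak GFP intensity.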

Experiment [12] in a line: qHTS Assay for Identification of Small Molecule Agonists for Thrombopoietin (TPO) Signaling Pathway (AID 917). Further: on the % scale 0 is the no-effect control and ±100 the full control effect. In a few lines: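 Activators of TPO signaling were sought in murine Ba/F3 cells transfected with the human receptor, using a luciferase gene driven by the Glycoprotein IIb promoter; 24-hr compound exposure at 37 C alongside 26 pM TPO, in IL-3-free medium.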
On the technique in general: Quantitative high-throughput screening tests each substance at several concentrations.

Experiment [13] deals with Muscarinic acetylcholine receptor M1 (Rattus norvegicus) (UniProt P08482). As to the kind of experiment: qHTS Assay for Antagonists of Acetylcholine Muscarinic M1 Receptor: Kinetic Measurement of Intracellular Calcium Response (AID 943).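 Further: Fluo-4 calcium signal as peak divided by basal fluorescence over 4 min; series mostly up to about 35 µM; nearly all actives have a fitted effect of over 75% in size.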 In a few lines: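 CHO cells stably expressing rat M1 were loaded with no-wash Fluo-4 dye for 1 h at 37C, pre-incubated 10 min with compound, then challenged with EC80 carbachol (100 nM final); kinetic calcium read 4 min, peak/basal ratio.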

The target is the same in experiment [14]. As to the kind of experiment: qHTS Assay for Antagonists of Acetylcholine Muscarinic M1 Receptor: Measurement of IP-One Response (AID 944). Further: nearly all actives have a fitted effect of over 75% in size. In a few lines: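 CHO cells expressing rat M1 receptor, recovered overnight, were pre-incubated 10 min with compound, then stimulated 30 min with carbachol at EC80 (200 nM) in LiCl-containing buffer, pH 7.4. IP1 accumulation was read by HTRF (620/665 nm).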

The target in experiment [15] is Pyruvate kinase (Leishmania mexicana) (UniProt Q27686). As to the kind of experiment: qHTS Validation Assay for Inhibitors of Leishmania Mexicana Pyruvate Kinase (AID 945).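 Further: 0% = DMSO only neutral control wells.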 In a few lines:
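Eight-point qHTS titrations; enzyme 0.2 nM LmPYK (E451W mutant); substrates 0.5 mM PEP, 0.1 mM ADP; 7 mM MgCl2; 1 h room temperature; PKLight luminescence normalized to neutral control.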

Experiment [16] deals with Pyruvate kinase PKM (Homo sapiens) (UniProt P14618). As to the kind of experiment: qHTS Assay for Activators of Human Muscle Pyruvate Kinase (AID 954; active means well fitted curve in the direction sought with a large enough effect, not every such curve was filed as active;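 further: 0% = uninhibited enzyme and -100% = no enzyme or full thiadiazolimine inhibition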). In a few lines:
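Purified human PKM2 (0.1 nM) with 0.5 mM PEP (Km) and 0.1 mM ADP in 50 mM imidazole pH 7.2, KCl, MgCl2, 1 h at room temperature; ATP formed read by coupled luciferase luminescence. Normalized to no-enzyme/110 uM thiadiazolimine inhibition; 0.3 nM enzyme column for activation.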

Experiment [17] can be described thus: qHTS Assay for Identification of Small Molecule Agonists for Hypoxia Response Element Signaling Pathway (AID 914; active means well fitted activation curve with a large enough effect in the signal ratio, with a control signal flat, not every such curve was filed as active; the % refers to the signal ratio; further: potency means the concentration at half of the fitted maximal effect; on activation: % of control where 0% means no effect). The following applies: ME-180 (cervical carcinoma) HRE-bla reporter, beta-lactamase ratio, CoCl2, 17 h; activation: stronger effect = higher value. In a few lines: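 HRE-bla ME-180 assay for agonist-like enhancement of an EC50 CoCl2 stimulus: 17 h at 37 degrees Celsius, CCF4 for 2.5 h, ratiometric 460/530 nm signal converted to %Activity and fitted to AC50.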

A short description of experiment [18]: qHTS Assay for Identification of Small Molecule Antagonists for Thrombopoietin (TPO) Signaling Pathway (AID 918). Further: potency means the concentration at half of the fitted maximal effect; nearly all actives have a fitted effect of over 60% in size. Conditions: TPO-dependent cell signaling reporter, antagonist mode. In a few lines:
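Murine Ba/F3 cells stably expressing human TPO receptor and a Glycoprotein IIb promoter–luciferase reporter were IL-3-starved overnight, treated with compounds plus TPO (26 pM final, its EC50) for 24 hrs at 37 C, then read by luminescence.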

Pyruvate kinase (Leishmania mexicana), sequence (Q27686 2-499 E452W): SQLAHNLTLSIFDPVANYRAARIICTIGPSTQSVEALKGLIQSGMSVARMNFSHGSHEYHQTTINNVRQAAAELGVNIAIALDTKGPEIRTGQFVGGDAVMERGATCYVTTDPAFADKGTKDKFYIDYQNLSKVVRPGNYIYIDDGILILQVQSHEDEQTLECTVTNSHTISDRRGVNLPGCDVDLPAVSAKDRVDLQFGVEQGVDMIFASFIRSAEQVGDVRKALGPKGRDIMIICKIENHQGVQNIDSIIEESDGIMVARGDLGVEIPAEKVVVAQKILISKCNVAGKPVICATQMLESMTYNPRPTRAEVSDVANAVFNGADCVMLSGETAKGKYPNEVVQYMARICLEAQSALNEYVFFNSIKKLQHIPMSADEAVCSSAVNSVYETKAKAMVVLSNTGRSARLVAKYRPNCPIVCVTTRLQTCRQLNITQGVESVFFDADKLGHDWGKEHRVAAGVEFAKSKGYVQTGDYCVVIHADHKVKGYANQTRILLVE
Muscarinic acetylcholine receptor M1 (Rattus norvegicus), sequence (P08482 whole entry, looked up): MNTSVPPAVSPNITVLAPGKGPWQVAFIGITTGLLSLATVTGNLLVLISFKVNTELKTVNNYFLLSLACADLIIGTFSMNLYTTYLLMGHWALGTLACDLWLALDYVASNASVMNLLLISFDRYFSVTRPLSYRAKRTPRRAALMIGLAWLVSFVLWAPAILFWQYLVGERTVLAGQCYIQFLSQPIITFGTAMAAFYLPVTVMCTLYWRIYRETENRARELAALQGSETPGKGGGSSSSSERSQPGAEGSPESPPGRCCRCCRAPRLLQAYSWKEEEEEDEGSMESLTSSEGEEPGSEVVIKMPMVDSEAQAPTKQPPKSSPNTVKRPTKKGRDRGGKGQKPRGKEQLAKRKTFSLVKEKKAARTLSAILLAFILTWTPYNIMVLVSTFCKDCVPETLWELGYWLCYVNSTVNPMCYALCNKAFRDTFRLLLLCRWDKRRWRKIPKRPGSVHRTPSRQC
Pyruvate kinase PKM (Homo sapiens), sequence (P14618 whole entry, looked up): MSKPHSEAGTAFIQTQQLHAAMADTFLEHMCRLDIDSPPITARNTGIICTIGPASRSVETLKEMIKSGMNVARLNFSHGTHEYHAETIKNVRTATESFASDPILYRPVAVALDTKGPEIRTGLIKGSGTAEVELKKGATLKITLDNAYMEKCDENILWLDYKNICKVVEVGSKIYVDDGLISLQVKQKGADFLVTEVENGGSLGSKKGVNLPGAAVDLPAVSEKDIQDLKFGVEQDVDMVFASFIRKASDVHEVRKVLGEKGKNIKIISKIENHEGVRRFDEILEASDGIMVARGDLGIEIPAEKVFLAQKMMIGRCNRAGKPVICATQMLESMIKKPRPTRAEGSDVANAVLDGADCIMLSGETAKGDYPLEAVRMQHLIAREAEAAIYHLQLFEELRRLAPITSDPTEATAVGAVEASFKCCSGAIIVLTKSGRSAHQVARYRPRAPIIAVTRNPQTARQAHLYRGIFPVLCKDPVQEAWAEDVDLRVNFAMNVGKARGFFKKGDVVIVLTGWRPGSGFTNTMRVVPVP

For `C/C=C/c1ccc(O)c(OC)c1`, the call in [1], in [2], in experiment [3], in experiment [4], in experiment [5] and in experiment [6] was inactive. Further, the compound was called inactive in experiment [7], in [8] and in experiment [9].
As to `O=C(O)CCNC(=O)c1ccccc1`, the compound was classed as inactive in experiment [10] and in experiment [11].
For `CC(C(=O)O)c1cccc(Oc2ccccc2)c1` (stereo unspecified), the result in [10] and in [11] was inactive.
On to `O=C(CCCN1CC=C(n2c(=O)[nH]c3ccccc32)CC1)c1ccc(F)cc1`, for which the result in [10] and in [11] was inactive.
Take `CN(C)CCOC(=O)C(c1ccccc1)C1(O)CCCC1` (stereo unspecified): the result in [10] and in [11] was inactive.
`NS(=O)(=O)Cc1noc2ccccc12`: the outcome in [12], in experiment [13], in experiment [15] and in [16] was inactive. Besides, the Potency entry in experiment [14] was “inactive”.
Regarding `CC(C)(C)NC[C@H](O)COc1nsnc1N1CCOCC1`, the compound was called inactive in experiment [12], in experiment [15] and in experiment [16]. Moreover, the Potency result in [14] was “inactive”.
Turning to `OC[C@H]1O[C@@H]2O[C@H]3[C@H](O)[C@@H](O)[C@@H](O[C@H]4[C@H](O)[C@@H](O)[C@@H](O[C@H]5[C@H](O)[C@@H](O)[C@@H](O[C@H]6[C@H](O)[C@@H](O)[C@@H](O[C@H]7[C@H](O)[C@@H](O)[C@@H](O[C@H]8[C@H](O)[C@@H](O)[C@@H](O[C@H]1[C@H](O)[C@H]2O)O[C@@H]8CO)O[C@@H]7CO)O[C@@H]6CO)O[C@@H]5CO)O[C@@H]4CO)O[C@@H]3CO`, the compound was classed as inactive in experiment [1], in experiment [2], in experiment [3], in experiment [4], in experiment [5] and in [6]. The result in experiment [7], in experiment [8] and in experiment [9] was inactive.
Consider `O=C(O)P(=O)(O)O`, for which the result in [10] and in [11] was inactive.
As to `COc1cc(C(=O)NCc2ccc(OCCN(C)C)cc2)cc(OC)c1OC`, the result in [10] and in [11] was inactive.
Consider `CN(C)C(=O)Nc1ccc(Cl)c(Cl)c1`, for which the outcome in experiment [10] and in experiment [11] was inactive.
With `Cc1ccccc1OCC(O)CO` (stereo unspecified), the outcome in [10] and in experiment [11] was inactive.
Consider `CCN(CC)CCOc1ccc2c(c1)C(=O)c1cc(OCCN(CC)CC)ccc1-2`, for which the compound was called inactive in [10] and in experiment [11].
On to `Nc1ccc(S(=O)(=O)Nc2cnc3ccccc3n2)cc1`, for which the result in experiment [10] and in experiment [11] was inactive.
Take `CC[N+](C)(CC)CCOC(=O)C(O)(c1ccccc1)C1CCCCC1` (stereo unspecified): the activation in experiment [17] is 1.14%.
Turning to `CCCCC(CC)CN1CN(CC(CC)CCCC)CC(C)(N)C1` (stereo unspecified), the result in experiment [10] and in experiment [11] was inactive.
As to `COc1cc([C@H]2Oc3cc([C@H]4Oc5cc(O)cc(O)c5C(=O)[C@@H]4O)ccc3O[C@@H]2CO)ccc1O`, the compound was classed as inactive in [1], in experiment [2], in experiment [3], in experiment [4], in [5] and in experiment [6]. In addition, the result in experiment [7], in experiment [8] and in experiment [9] was inactive.
With `O=C(O)CCC(=O)Nc1ccc(S(=O)(=O)Nc2nccs2)cc1`, the outcome in experiment [10] and in [11] was inactive.
Regarding `CN1CCC[C@@H]1CCO[C@](C)(c1ccccc1)c1ccc(Cl)cc1`, the Potency in experiment [18] is 10 µM (active). The compound was classed as inactive in experiment [15] and in [16].
For the compound `CCC(Cc1c(I)cc(I)c(N)c1I)C(=O)O` (stereo unspecified), the result in experiment [10] and in [11] was inactive.
Take `CCOC(=O)c1ccc(N)cc1`: the result in experiment [10] and in experiment [11] was inactive.
`C=C[C@H]1CN2CC[C@H]1C[C@@H]2[C@@H](O)c1ccnc2ccc(OC)cc12`: the outcome in [1], in experiment [2], in experiment [3], in experiment [4], in [5] and in experiment [6] was inactive. The outcome in experiment [7], in experiment [8] and in [9] was inactive.
For the compound `COc1ccc(CN(CCN(C)C)c2ncccn2)cc1`, the compound was classed as inactive in experiment [10] and in experiment [11].
Take `Cc1cc(-c2ccccc2)nnc1NCCN1CCOCC1`: the compound was called inactive in [10] and in experiment [11].
For `CCCCC(CC)COC(=O)c1ccc(N(C)C)cc1` (stereo unspecified), the compound was classed as inactive in experiment [1], in experiment [2], in [3], in experiment [4], in experiment [5] and in [6]. For the same compound, the result in [7], in experiment [8] and in [9] was inactive.
As for `CCN(CC)CCNC(=O)COc1ccc(OC)cc1`, the outcome in [10] and in [11] was inactive.
For the compound `Nc1ccc(C(=O)NCC(=O)O)cc1`, the call in [10] and in [11] was inactive.
`CCCCCN=C(N)N/N=C/c1c[nH]c2ccc(OC)cc12`: the result in [10] and in [11] was inactive.
Regarding `CCc1cc(Cl)c(OC)c(C(=O)NC[C@@H]2CCCN2CC)c1O`, the Potency in experiment [17] is 10 µM (active).
For `CCOc1ccccc1C(N)=O`, the compound was classed as inactive in experiment [1], in experiment [2], in [3], in experiment [4], in experiment [5] and in experiment [6]. Also, the compound was classed as inactive in experiment [7], in [8] and in [9].
